# According to paper PMC11006913:
# Substitutions are numbered along the chain they refer to.
# What was measured:
# Assay in all cases: PBM; 200 nM protein, PBS
# Conditions in all cases: dsDNA, one strand shown
# ALX4 [1] = target: ALX4 (Homo sapiens, UniProt Q9H161 200-286)
# ALX4 [2] = target: ALX4 (Homo sapiens, UniProt Q9H161 200-286, Q225E)
# MSX2 [3] = target: MSX2 (Homo sapiens, UniProt P35548 130-214, R199I)
# MSX2 [4] = target: MSX2 (Homo sapiens, UniProt P35548 130-214)
# MSX2 [5] = target: MSX2 (Homo sapiens, UniProt P35548 130-214, F161Y)
# Sequence of MSX2 (Homo sapiens, UniProt P35548 130-214, F161Y) (P35548 130-214 F161Y): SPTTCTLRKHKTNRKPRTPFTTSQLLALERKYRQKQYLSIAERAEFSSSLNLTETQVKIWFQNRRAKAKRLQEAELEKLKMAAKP
# PAX4 [6] = target: T1, PAX4 (Homo sapiens, UniProt O43316 9-242, R200K)
# T1 sequence: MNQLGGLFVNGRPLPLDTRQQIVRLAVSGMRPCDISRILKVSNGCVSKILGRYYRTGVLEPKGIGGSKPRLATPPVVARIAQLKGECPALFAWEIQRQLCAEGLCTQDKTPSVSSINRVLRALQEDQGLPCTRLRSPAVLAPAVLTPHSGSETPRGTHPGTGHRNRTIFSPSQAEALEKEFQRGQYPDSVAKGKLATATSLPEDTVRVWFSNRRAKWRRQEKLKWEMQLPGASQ
# PAX4 [7] = target: T2, PAX4 (Homo sapiens, UniProt O43316 9-242)
# T2 sequence: T1 sequence with K192R
# VAX1 [8] = target: VAX1 (Homo sapiens, UniProt Q5SQQ9 86-172)
# Sequence of VAX1 (Homo sapiens, UniProt Q5SQQ9 86-172) (Q5SQQ9 86-172): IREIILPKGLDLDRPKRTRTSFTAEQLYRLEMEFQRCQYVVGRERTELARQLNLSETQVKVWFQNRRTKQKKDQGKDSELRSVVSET
# VAX1 [9] = target: VAX1 (Homo sapiens, UniProt Q5SQQ9 86-172, T142I)
# Sequence of VAX1 (Homo sapiens, UniProt Q5SQQ9 86-172, T142I) (Q5SQQ9 86-172 T142I): as the sequence (Q5SQQ9 86-172) above, with T57I counted along it
# VAX1 [10] = target: VAX1 (Homo sapiens, UniProt Q5SQQ9 86-172, K157R)
# Sequence of VAX1 (Homo sapiens, UniProt Q5SQQ9 86-172, K157R) (Q5SQQ9 86-172 K157R): as the sequence (Q5SQQ9 86-172) above, with K72R counted along it
# ALX1 [11] = target: ALX1 (Homo sapiens, UniProt Q15699 118-204, L144V)
# Sequence of ALX1 (Homo sapiens, UniProt Q15699 118-204, L144V) (Q15699 118-204 L144V): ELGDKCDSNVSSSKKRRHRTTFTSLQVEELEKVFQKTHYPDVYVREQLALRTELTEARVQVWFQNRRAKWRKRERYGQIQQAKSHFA
# PITX2 = PITX2 (Homo sapiens, UniProt Q99697 72-157)
# ALX1 [12] = target: ALX1 (Homo sapiens, UniProt Q15699 118-204, L144R)
# Sequence of ALX1 (Homo sapiens, UniProt Q15699 118-204, L144R) (Q15699 118-204 L144R): as the sequence (Q15699 118-204 L144V) above, with V27R counted along it
# ALX1 [13] = target: ALX1 (Homo sapiens, UniProt Q15699 118-204)
# Sequence of ALX1 (Homo sapiens, UniProt Q15699 118-204) (Q15699 118-204): as the sequence (Q15699 118-204 L144V) above, with V27L counted along it
# ALX3 [14] = target: ALX3 (Homo sapiens, UniProt O95076 139-225, N203Q)
# Sequence of ALX3 (Homo sapiens, UniProt O95076 139-225, N203Q) (O95076 139-225 N203Q): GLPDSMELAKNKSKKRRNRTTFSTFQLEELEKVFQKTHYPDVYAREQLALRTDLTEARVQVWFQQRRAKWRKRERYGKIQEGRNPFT
# ALX3 [15] = target: ALX3 (Homo sapiens, UniProt O95076 139-225)
# Sequence of ALX3 (Homo sapiens, UniProt O95076 139-225) (O95076 139-225): as the sequence (O95076 139-225 N203Q) above, with Q65N counted along it
# PROP1 [16] = target: PROP1 (Homo sapiens, UniProt O75360 56-141)
# Sequence of PROP1 (Homo sapiens, UniProt O75360 56-141) (O75360 56-141): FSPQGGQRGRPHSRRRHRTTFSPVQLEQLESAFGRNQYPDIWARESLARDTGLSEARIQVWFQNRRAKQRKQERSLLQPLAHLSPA
# PROP1 [17] = target: PROP1 (Homo sapiens, UniProt O75360 56-141, R99H)
# Sequence of PROP1 (Homo sapiens, UniProt O75360 56-141, R99H) (O75360 56-141 R99H): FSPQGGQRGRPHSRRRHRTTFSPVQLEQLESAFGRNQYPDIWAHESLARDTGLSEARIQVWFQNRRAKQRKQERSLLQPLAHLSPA
# ALX3 [18] = target: ALX3 (Homo sapiens, UniProt O95076 139-225, L168Q)
# Sequence of ALX3 (Homo sapiens, UniProt O95076 139-225, L168Q) (O95076 139-225 L168Q): as the sequence (O95076 139-225 N203Q) above, with L30Q, Q65N counted along it
# ALX3 [19] = target: ALX3 (Homo sapiens, UniProt O95076 139-225, L168V)
# Sequence of ALX3 (Homo sapiens, UniProt O95076 139-225, L168V) (O95076 139-225 L168V): as the sequence (O95076 139-225 N203Q) above, with L30V, Q65N counted along it
# PROP1 [20] = target: PROP1 (Homo sapiens, UniProt O75360 56-141, F88S)
# Sequence of PROP1 (Homo sapiens, UniProt O75360 56-141, F88S) (O75360 56-141 F88S): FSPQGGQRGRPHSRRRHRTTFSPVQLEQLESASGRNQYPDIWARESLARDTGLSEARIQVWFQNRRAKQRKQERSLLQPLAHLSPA
# ALX3 [21] = target: ALX3 (Homo sapiens, UniProt O95076 139-225, N203S)
# Sequence of ALX3 (Homo sapiens, UniProt O95076 139-225, N203S) (O95076 139-225 N203S): as the sequence (O95076 139-225 N203Q) above, with Q65S counted along it
# Sequence of ALX4 (Homo sapiens, UniProt Q9H161 200-286) (Q9H161 200-286): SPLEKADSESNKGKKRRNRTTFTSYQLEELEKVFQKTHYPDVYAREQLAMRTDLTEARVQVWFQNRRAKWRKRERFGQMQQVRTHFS
# Sequence of ALX4 (Homo sapiens, UniProt Q9H161 200-286, Q225E) (Q9H161 200-286 Q225E): as the sequence (Q9H161 200-286) above, with Q26E counted along it
# Sequence of MSX2 (Homo sapiens, UniProt P35548 130-214) (P35548 130-214): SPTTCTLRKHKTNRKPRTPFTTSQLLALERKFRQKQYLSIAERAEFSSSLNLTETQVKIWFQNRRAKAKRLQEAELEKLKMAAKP
# Sequence of MSX2 (Homo sapiens, UniProt P35548 130-214, R199I) (P35548 130-214 R199I): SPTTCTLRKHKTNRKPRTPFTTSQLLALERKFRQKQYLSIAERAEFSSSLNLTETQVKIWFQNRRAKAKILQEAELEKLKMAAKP
sequence,measurement,setting,value
CGTGGAGC,binding signal,ALX4 [1],"8.15 upbm affinity estimate (log intensity, higher = more binding, comparable within an allelic series)"
same,binding signal,ALX4 [2],"8.37 upbm affinity estimate (log intensity, higher = more binding, comparable within an allelic series)"
same,binding signal,MSX2 [3],"9.58 upbm affinity estimate (log intensity, higher = more binding, comparable within an allelic series)"
same,binding signal,MSX2 [4],"9.61 upbm affinity estimate (log intensity, higher = more binding, comparable within an allelic series)"
same,binding signal,MSX2 [5],"9.61 upbm affinity estimate (log intensity, higher = more binding, comparable within an allelic series)"
AGCAGCTC,binding signal,ALX4 [1],"8.01 upbm affinity estimate (log intensity, higher = more binding, comparable within an allelic series)"
same,binding signal,ALX4 [2],"8.09 upbm affinity estimate (log intensity, higher = more binding, comparable within an allelic series)"
CAGCGTAA,binding signal,PAX4 [6],"10.6 upbm affinity estimate (log intensity, higher = more binding, comparable within an allelic series)"
same,binding signal,PAX4 [7],"10.8 upbm affinity estimate (log intensity, higher = more binding, comparable within an allelic series)"
AGGAGCCC,binding signal,ALX4 [1],"7.99 upbm affinity estimate (log intensity, higher = more binding, comparable within an allelic series)"
same,binding signal,ALX4 [2],"8.19 upbm affinity estimate (log intensity, higher = more binding, comparable within an allelic series)"
same,binding signal,VAX1 [8],"6.97 upbm affinity estimate (log intensity, higher = more binding, comparable within an allelic series)"
same,binding signal,VAX1 [9],"7.08 upbm affinity estimate (log intensity, higher = more binding, comparable within an allelic series)"
same,binding signal,VAX1 [10],"7.05 upbm affinity estimate (log intensity, higher = more binding, comparable within an allelic series)"
GACCGTCC,binding signal,ALX4 [1],"8.08 upbm affinity estimate (log intensity, higher = more binding, comparable within an allelic series)"
same,binding signal,ALX4 [2],"8.15 upbm affinity estimate (log intensity, higher = more binding, comparable within an allelic series)"
same,binding signal,ALX1 [11],"6.23 upbm affinity estimate (log intensity, higher = more binding, comparable within an allelic series)"
same,binding signal,PITX2,"8.03 upbm affinity estimate (log intensity, higher = more binding, comparable within an allelic series)"
same,binding signal,ALX1 [12],"6.38 upbm affinity estimate (log intensity, higher = more binding, comparable within an allelic series)"
same,binding signal,ALX1 [13],"6.51 upbm affinity estimate (log intensity, higher = more binding, comparable within an allelic series)"
ACGGAGGC,binding signal,ALX4 [1],"8.04 upbm affinity estimate (log intensity, higher = more binding, comparable within an allelic series)"
same,binding signal,ALX4 [2],"8.29 upbm affinity estimate (log intensity, higher = more binding, comparable within an allelic series)"
same,binding signal,MSX2 [3],"9.59 upbm affinity estimate (log intensity, higher = more binding, comparable within an allelic series)"
same,binding signal,ALX3 [14],"7.76 upbm affinity estimate (log intensity, higher = more binding, comparable within an allelic series)"
same,binding signal,MSX2 [4],"9.53 upbm affinity estimate (log intensity, higher = more binding, comparable within an allelic series)"
same,binding signal,ALX3 [15],"7.71 upbm affinity estimate (log intensity, higher = more binding, comparable within an allelic series)"
same,binding signal,PROP1 [16],"6.67 upbm affinity estimate (log intensity, higher = more binding, comparable within an allelic series)"
same,binding signal,PROP1 [17],"6.65 upbm affinity estimate (log intensity, higher = more binding, comparable within an allelic series)"
same,binding signal,ALX3 [18],"7.84 upbm affinity estimate (log intensity, higher = more binding, comparable within an allelic series)"
same,binding signal,ALX3 [19],"7.82 upbm affinity estimate (log intensity, higher = more binding, comparable within an allelic series)"
same,binding signal,PROP1 [20],"6.49 upbm affinity estimate (log intensity, higher = more binding, comparable within an allelic series)"
same,binding signal,MSX2 [5],"9.52 upbm affinity estimate (log intensity, higher = more binding, comparable within an allelic series)"
same,binding signal,ALX3 [21],"7.76 upbm affinity estimate (log intensity, higher = more binding, comparable within an allelic series)"
